Source: PubChem BioAssay (National Center for Advancing Translational Sciences (NCATS))
AmpC inh det = Promiscuous and Specific Inhibitors of AmpC Beta-Lactamase (assay with detergent) | P00811 | purified AmpC, nitrocefin hydrolysis with detergent | Potency, µM (highest dose often 28.7 µM) | actives 0.09% (n = 71,000) | AID 584, 2007; active means well fitted curve in the direction sought with a large enough effect; inconclusive means small, poorly fitted or top-dose-only effect
Target sequence (P00811 whole entry, looked up): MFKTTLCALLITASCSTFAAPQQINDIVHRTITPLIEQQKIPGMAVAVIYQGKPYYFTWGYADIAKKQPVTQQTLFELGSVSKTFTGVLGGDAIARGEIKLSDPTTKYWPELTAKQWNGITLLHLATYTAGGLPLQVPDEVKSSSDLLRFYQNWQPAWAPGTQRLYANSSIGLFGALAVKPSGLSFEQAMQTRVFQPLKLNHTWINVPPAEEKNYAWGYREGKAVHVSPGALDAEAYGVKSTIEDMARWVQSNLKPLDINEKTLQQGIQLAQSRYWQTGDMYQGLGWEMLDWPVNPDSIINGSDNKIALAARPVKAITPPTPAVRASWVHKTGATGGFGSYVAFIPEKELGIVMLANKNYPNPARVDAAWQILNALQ
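E. coli AmpC (5.3 nM) in 20 mM phosphate pH 7.0 with 0.01% Triton X-100, preincubated 15 min RT with compound; nitrocefin (2 uL of 800 uM stock) hydrolysis followed by 480 nm absorbance every 20 s over 4 min.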
Prx2 Sm inh = Schistosoma Mansoni Peroxiredoxins (Prx2) | Schistosoma mansoni peroxiredoxin 2 (Prx2) | S. mansoni Prx2 activity coupled to TGR/GSH (TGR is thioredoxin glutathione reductase), NADPH fluorescence loss, qHTS | Potency, µM | actives 0.07% (n = 65,000) | AID 448, 2006
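Prx2 inhibition was measured as reduced NADPH consumption when electrons flowed from NADPH through TGR and glutathione to Prx2 and H2O2. Plates were read kinetically over 8 min; enzyme reagents were held at 4 deg C during dispensing.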
LT uptake inh = qHTS Assay for Anthrax Lethal Toxin Internalization | Cells, anthrax lethal toxin internalization, FRET ratio (460/530) | Potency, µM (series often up to 40 µM), usual class: inhibitors | actives 0.67% (n = 70,000) | AID 912, 2007; further: nearly all actives have a fitted effect of over 50% in size
AmpC inh no det = Promiscuous and Specific Inhibitors of AmpC Beta-Lactamase (assay without detergent) | P00811 | AmpC nitrocefin hydrolysis, absorbance 480 nm, no detergent | Potency, µM (highest dose often 28.7 µM) | actives 1.8% (n = 71,000) | AID 585, 2007
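AmpC in 20 mM phosphate buffer pH 7.0 was preincubated 15 min at room temperature with compounds. Nitrocefin (800 uM stock) was then added and hydrolysis followed at 480 nm every 20 s for 4 min.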
Large screens that a line does not name were inactive; [ ] = remark or other dose. Sampled rows, rich in hits. Any-hit rate of the full collection: about 2.4%. Unless noted, the call rests on the fitted dose curve.

[Cu].[NH-][C@H](CC(=O)O)C(=O)O.[NH-][C@H](CC(=O)O)C(=O)O	none
Cc1ccc2c(c1)-c1c(cnn1CC(=O)O)CO2	none
CCC(C)NC(=O)CCS(=O)(=O)c1ccc2c(c1)n(C)c(=O)c(=O)n2C (stereo unspecified)	AmpC inh no det 4µM[single pt active]
Cc1nnc(NC(=O)CCCCCN2C(=O)C3C4C=CC(C4)C3C2=O)s1 (stereo unspecified)	AmpC inh no det 4µM[single pt active] (no result: Prx2 Sm inh)
FC(F)(F)c1ccccc1-c1ccc2ncnc(NC3CCNCC3)c2c1	LT uptake inh inconclusive
Cc1cc(C)cc(OCC(=O)Nc2cccc(-c3nnc(-c4ccco4)o3)c2)c1	none
COc1ccccc1N(C(C)=O)C1SC(=O)N(c2ccccc2)C1=O (stereo unspecified)	none
CC(=O)NCc1ccc(-c2csc(N)n2)s1	LT uptake inh 10µM
O=C(NCCN1CCN(C(=O)NC2CCCCC2)CC1)NC1CCCCC1	none
CN1CCN(c2ncnc3ccc(-c4ccccc4C(F)(F)F)cc23)CC1	LT uptake inh 12.6µM
C[N+]1(C)CCc2cc3c(cc2[C@@H]1[C@@H]1OC(=O)c2c1ccc1c2OCO1)OCO3	none
c1ccc(-c2ccc(N3CCCC4(CCNCC4)C3)cc2)cc1	LT uptake inh inconclusive
Cn1c(C(=O)NCCCN2CCCCCC2)cc2c(=O)n(C)c3ccccc3c21	LT uptake inh 4µM (no result: Prx2 Sm inh)
Nc1nnc(COc2ccc(Br)cc2Br)s1	none
COc1cc2c(cc1OC)[C@]13CCN4CC5=CCO[C@@H]6CC(=O)N2[C@@H]1[C@H]6[C@@H]5C[C@H]43	LT uptake inh inconclusive
CNCCCCOc1ccccc1Cc1ccccc1	LT uptake inh 31.6µM
CN(Cc1ccccc1)C(=O)CCC(=O)N(C)Cc1ccccc1	none (no result: Prx2 Sm inh)
Cn1nc(CC(=O)NC2CCCCCC2)c2ccccc2c1=O	LT uptake inh inconclusive, AmpC inh no det 3.2µM[single pt active]
O=P(O)(OP(=O)(O)c1ccccc1)c1ccccc1 (tested in a mixture with another compound)	LT uptake inh inconclusive
Nc1[nH]c(=S)[nH]c(=O)c1N=Nc1c(Br)cc(S(N)(=O)=O)cc1Br	none
N[C@@H](Cc1cc(-c2ccc(Cl)cc2Cl)cc(CP(=O)(O)O)c1O)C(=O)O	AmpC inh det 15.8µM, LT uptake inh inconclusive, AmpC inh no det inconclusive
NC(=O)CN1CCN(C(=O)NC2CCCCC2)CC1	AmpC inh no det 3.16µM[single pt active]
Cc1nc(NC(=O)c2ccccc2)sc1-c1csc(NCc2ccco2)n1	LT uptake inh inconclusive, AmpC inh no det 12.6µM
N#C[C@@H](Cc1ccc(O)c(O)c1)C(=O)N1CCc2ccccc21	none
CCCN(CCC)CCNC(=O)c1cc2c(=O)n(C)c3ccccc3c2n1C	LT uptake inh 3.98µM
CCN(CCCNC(=O)Cn1ncc2c(=O)oc3ccccc3c21)c1cccc(C)c1	AmpC inh no det 2µM[single pt active]
CCN(CC)CCCN(C(=O)c1cccs1)c1nc(-c2ccc(OC)cc2)cs1	LT uptake inh 10µM
Cc1ccc2nc(NC(=O)CNS(=O)(=O)c3ccc(Br)s3)sc2c1	LT uptake inh inconclusive
CCOc1ccc(N(CC(=O)N2CCCC2)S(=O)(=O)c2c(C)noc2C)cc1	AmpC inh no det 4µM[single pt active]
COCCCNC(=O)CN1C(=O)CSc2ncccc21	none
O=C1c2cccc([N+](=O)[O-])c2C(=O)N1c1ncn[nH]1	none
C[N+](C)(C)CCC(=O)c1cccc2ccccc12	LT uptake inh 25µM
CCCCCCCCCCCCC/C=C\[C@@H](O)[C@H](CO)NC(C)=O	LT uptake inh 15.8µM
CCOc1ccc2[nH]c(C)c(CN(C)C)c(=O)c2c1	LT uptake inh inconclusive (no result: Prx2 Sm inh)
CCCC(=O)c1ccc(N2CCN(C(=O)c3ccccc3Br)CC2)c(F)c1	LT uptake inh 13µM
COc1ccc(-c2cc(-c3cc(F)ccc3O)[nH]n2)cc1OC	LT uptake inh 10µM
Cn1c(C(C#N)C(=O)c2sc3ccccc3c2Cl)nc2ccccc21 (stereo unspecified)	LT uptake inh inconclusive, AmpC inh no det 12.6µM
CC1(C)[C@@H](O)CC[C@@]2(C)[C@H]1CC[C@]1(C)[C@H]2C(=O)C=C2[C@@H]3C[C@@](C)(C(=O)O)CC[C@]3(C)CC[C@@]21C	LT uptake inh inconclusive
NC(N)=NCCN=C(N)N	LT uptake inh inconclusive
O=C(NCc1ccco1)c1ccc(CS(=O)(=O)c2cccc(C(F)(F)F)c2)o1	none
O=C(Nc1ccc(Cc2ccncc2)cc1)c1ccc(Br)o1	none
COc1ccc(NC(=O)NCCCN2CCN(c3cc(C)ccc3C)CC2)cc1	LT uptake inh inconclusive, AmpC inh no det 3.98µM[single pt active]
O=C(Nc1ccc2nc(C3CC3)n(Cc3ccc(F)cc3)c(=O)c2c1)c1ccco1	none
CN(C)c1cccc(C(=O)Nc2cccc(F)c2)c1	none (no result: LT uptake inh)
COc1ccc(C2c3sc(=O)[nH]c3SC3C(=O)N(c4ccccc4)C(=O)C32)cc1 (stereo unspecified)	AmpC inh no det 3.98µM[single pt active]
CCOC(=O)C1CCCN(c2ncnc3c2oc2ccccc23)C1 (stereo unspecified)	none
c1cc2c3c(c1)c1c(n3CCNC2)CCCC1	AmpC inh det 16µM, LT uptake inh inconclusive, AmpC inh no det inconclusive
COc1ccc2nc(NC(=O)C3CCN(S(=O)(=O)c4cccc5nsnc45)CC3)sc2c1	LT uptake inh 13µM
COc1ccc(C(=O)[C@H](Br)[C@H](Br)C(=O)O)cc1	Prx2 Sm inh inconclusive
O=[As](O)(O)c1ccc(NCc2ccccc2)cc1	none
COc1cccc(C2=NOC(C(=O)N3CCc4ccccc4C3)C2)c1 (stereo unspecified)	LT uptake inh inconclusive
Cc1cc(Nc2ccccc2)nc(-c2ccccc2O)n1	LT uptake inh 13µM
CCOC(=O)CN1C(=O)c2ccccc2C1=O	none
CCOc1ccc2[nH]c(C)cc(=O)c2c1	AmpC inh no det 3.98µM[single pt active]
O=C(Nc1ccc([N+](=O)[O-])cc1Cl)c1cc(Cl)ccc1O	LT uptake inh 0.25µM
CCOC(=O)C1CCN(C(=O)CN(c2ccc(OC)cc2)S(=O)(=O)c2c(C)noc2C)CC1	none
NC(=O)C1=CN([C@@H]2O[C@@H](COP(=O)(O)OP(=O)(O)OC[C@@H]3O[C@H](n4cnc5c(N)ncnc54)[C@@H](OP(=O)(O)O)[C@@H]3O)[C@H](O)[C@@H]2O)C=CC1	none
CC1CN(C(=O)Nc2ccc3snnc3c2)c2ccccc21 (stereo unspecified)	LT uptake inh inconclusive, AmpC inh no det 2µM
O=C(Cc1ccccc1)Nc1nc2ccccc2[nH]1	none
N#Cc1cccc(-c2nccc(NCc3ccccc3)n2)c1	none
O=C(Cc1c[nH]c2ccccc12)Nc1nc2ccccc2[nH]1	AmpC inh no det 7.9µM
COc1ccc(C(=O)Nc2cccc(C)c2)cc1S(=O)(=O)N1CCOCC1	none
COc1cc([C@@H](O)CN)ccc1O	none
